What all share (assay): DAPPL (digital affinity profiling via proximity ligation, sequencing); 10 mM Tris-HCl pH 7.5, 50 mM NaCl, 1 mM DTT, 4% glycerol, room temperature, 30 min; GST-TFs on glutathione beads, 16-mer random dsDNA library, 0.1% formaldehyde crosslink after washing; high values mean tight binding
One experiment addresses T1, FLI1 (Homo sapiens, UniProt Q01543 1-452).
T1 sequence: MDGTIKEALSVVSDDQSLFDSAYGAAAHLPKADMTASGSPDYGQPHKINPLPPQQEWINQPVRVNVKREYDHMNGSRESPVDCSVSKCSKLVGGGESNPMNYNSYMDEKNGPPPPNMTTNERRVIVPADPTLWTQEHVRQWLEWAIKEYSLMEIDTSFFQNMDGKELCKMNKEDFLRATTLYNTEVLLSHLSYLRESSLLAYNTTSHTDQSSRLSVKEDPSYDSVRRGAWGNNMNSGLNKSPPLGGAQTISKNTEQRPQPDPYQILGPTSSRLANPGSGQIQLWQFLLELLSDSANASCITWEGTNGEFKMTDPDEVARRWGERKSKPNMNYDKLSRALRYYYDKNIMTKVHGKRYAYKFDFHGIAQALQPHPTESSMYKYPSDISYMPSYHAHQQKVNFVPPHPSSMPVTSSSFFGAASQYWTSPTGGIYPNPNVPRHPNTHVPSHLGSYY
Conditions: protein: recombinant; tags: N-terminal GST; dsDNA, one strand shown. Put shortly: (§1)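 Binding signal is given per hexamer as its read frequency for a factor divided by its frequency in the tag-only sample. GST-fused human transcription factors were expressed in yeast, captured on glutathione beads, barcoded with DNA and pooled with that sample, then incubated with 200 nmole of a 16-mer random double-stranded DNA library in Tris/NaCl/DTT/glycerol buffer for 30 min at room temperature. The pools were then washed, crosslinked, proximity-ligated, amplified by PCR and sequenced on an Illumina NextSeq500.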

A further experiment addresses T2, ELK1 (Homo sapiens, UniProt P19419 1-428).
T2 sequence: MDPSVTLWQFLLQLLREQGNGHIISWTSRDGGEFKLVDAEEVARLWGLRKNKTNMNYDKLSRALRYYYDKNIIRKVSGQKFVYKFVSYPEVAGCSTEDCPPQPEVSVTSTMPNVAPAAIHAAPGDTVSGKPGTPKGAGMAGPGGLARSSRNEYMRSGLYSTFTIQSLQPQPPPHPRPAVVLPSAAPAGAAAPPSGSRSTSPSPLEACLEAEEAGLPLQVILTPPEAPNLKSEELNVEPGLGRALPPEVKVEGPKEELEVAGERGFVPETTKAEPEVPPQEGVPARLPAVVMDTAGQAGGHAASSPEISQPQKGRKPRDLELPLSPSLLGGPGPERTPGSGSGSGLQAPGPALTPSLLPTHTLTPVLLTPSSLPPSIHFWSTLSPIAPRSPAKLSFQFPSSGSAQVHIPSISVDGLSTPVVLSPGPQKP
Conditions: protein: recombinant; tags: N-terminal GST; dsDNA, one strand shown. Put shortly:
as §1

A further experiment has as its target T3, GABPA (Homo sapiens, UniProt Q06546 1-454).
T3 sequence: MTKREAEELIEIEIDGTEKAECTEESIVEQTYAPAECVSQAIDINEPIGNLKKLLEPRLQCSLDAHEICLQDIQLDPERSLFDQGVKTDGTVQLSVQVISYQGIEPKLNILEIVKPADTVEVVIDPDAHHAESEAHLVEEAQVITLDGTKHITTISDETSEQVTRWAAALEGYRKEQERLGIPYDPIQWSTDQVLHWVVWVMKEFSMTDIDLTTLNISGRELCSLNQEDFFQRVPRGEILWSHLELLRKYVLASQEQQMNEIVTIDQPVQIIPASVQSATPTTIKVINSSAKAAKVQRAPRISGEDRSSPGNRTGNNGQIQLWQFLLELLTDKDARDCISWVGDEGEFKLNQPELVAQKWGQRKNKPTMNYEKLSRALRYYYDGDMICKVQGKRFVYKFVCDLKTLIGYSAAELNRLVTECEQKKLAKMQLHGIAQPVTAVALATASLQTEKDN
The settings on record: protein: recombinant; tags: N-terminal GST; dsDNA, one strand shown. Put shortly: as §1

Another experiment deals with T4, ERG (Homo sapiens, UniProt P11308 1-479).
T4 sequence: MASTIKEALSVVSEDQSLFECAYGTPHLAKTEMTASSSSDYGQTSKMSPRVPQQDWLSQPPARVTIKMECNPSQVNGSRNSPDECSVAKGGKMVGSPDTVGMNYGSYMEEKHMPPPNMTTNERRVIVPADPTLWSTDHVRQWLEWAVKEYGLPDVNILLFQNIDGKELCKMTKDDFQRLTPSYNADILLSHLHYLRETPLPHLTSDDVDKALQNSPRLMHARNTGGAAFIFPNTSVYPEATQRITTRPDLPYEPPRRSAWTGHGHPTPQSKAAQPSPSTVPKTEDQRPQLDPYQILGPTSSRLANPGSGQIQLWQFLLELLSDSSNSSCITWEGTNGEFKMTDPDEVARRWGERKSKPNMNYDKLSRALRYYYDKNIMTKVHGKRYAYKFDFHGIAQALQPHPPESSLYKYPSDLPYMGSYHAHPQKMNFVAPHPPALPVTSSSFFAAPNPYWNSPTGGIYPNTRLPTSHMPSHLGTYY
Conditions: protein: recombinant; tags: N-terminal GST; dsDNA, one strand shown. The essentials: as §1

Another experiment has as its target ELF1 (Homo sapiens, UniProt P32519 1-619). The settings on record: protein: recombinant; tags: N-terminal GST; dsDNA, one strand shown. The essentials: as §1
Another experiment deals with T5, EHF (Homo sapiens, UniProt Q9NZC4 1-300).
T5 sequence: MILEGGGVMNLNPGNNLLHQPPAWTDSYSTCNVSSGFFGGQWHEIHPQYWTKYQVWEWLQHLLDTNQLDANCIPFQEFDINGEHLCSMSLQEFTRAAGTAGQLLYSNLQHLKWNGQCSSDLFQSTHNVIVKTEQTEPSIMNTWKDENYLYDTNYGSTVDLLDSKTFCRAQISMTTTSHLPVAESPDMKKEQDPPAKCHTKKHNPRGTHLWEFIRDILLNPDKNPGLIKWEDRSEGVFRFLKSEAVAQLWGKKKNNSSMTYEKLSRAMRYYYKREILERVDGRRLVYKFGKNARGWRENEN
Conditions: protein: recombinant; tags: N-terminal GST; dsDNA, one strand shown. Put shortly:
as §1

The target of the next experiment is SPI1 (Homo sapiens, UniProt P17947 1-270). The settings on record: protein: recombinant; tags: N-terminal GST; dsDNA, one strand shown. The essentials: as §1
The next experiment has as its target SPIB (Homo sapiens, UniProt Q01892 1-262). Conditions: protein: recombinant; tags: N-terminal GST; dsDNA, one strand shown. The essentials:
as §1

The target in another experiment is T6, ELK3 (Homo sapiens, UniProt P41970 1-407).
T6 sequence: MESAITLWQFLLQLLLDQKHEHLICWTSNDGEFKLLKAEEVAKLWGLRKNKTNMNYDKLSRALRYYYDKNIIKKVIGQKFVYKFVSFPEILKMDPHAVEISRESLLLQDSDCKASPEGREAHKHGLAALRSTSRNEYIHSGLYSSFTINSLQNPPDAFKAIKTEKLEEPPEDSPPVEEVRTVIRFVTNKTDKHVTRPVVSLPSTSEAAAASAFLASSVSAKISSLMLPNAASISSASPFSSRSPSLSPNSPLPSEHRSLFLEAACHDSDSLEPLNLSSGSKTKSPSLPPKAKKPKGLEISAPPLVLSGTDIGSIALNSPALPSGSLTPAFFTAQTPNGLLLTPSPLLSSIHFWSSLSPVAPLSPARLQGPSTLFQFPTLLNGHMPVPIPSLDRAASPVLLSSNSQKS
The settings on record: protein: recombinant; tags: N-terminal GST; dsDNA, one strand shown. Put shortly:
as §1

The target in a further experiment is T7, FEV (Homo sapiens, UniProt Q99581 1-238).
T7 sequence: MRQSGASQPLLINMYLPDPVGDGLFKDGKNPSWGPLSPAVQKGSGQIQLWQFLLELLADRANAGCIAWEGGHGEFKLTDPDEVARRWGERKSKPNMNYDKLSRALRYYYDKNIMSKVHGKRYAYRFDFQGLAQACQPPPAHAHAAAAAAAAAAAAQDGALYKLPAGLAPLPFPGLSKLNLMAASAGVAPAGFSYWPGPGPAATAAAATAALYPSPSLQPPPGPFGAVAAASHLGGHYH
Conditions: protein: recombinant; tags: N-terminal GST; dsDNA, one strand shown. The essentials: as §1

The target in another experiment is ETV5 (Homo sapiens, UniProt P41161 1-510). The settings on record: protein: recombinant; tags: N-terminal GST; dsDNA, one strand shown. The essentials: as §1
Another experiment has as its target HSF1 (Homo sapiens, UniProt Q00613 1-529). The settings on record: protein: recombinant; tags: N-terminal GST; chain copies: 3; dsDNA, one strand shown. Put shortly: as §1
The next experiment addresses T8, SPIC (Homo sapiens, UniProt Q8N5J4 1-248).
T8 sequence: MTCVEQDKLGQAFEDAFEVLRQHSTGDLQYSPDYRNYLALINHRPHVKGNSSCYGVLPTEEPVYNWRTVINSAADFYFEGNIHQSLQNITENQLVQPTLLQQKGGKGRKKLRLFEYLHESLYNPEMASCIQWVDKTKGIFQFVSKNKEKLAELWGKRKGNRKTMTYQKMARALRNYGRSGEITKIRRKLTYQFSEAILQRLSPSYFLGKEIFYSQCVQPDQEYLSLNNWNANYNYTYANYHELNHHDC
The settings on record: protein: recombinant; tags: N-terminal GST; dsDNA, one strand shown. The essentials:
as §1

The target in a further experiment is ELF4 (Homo sapiens, UniProt Q99607 1-663). The settings on record: protein: recombinant; tags: N-terminal GST; dsDNA, one strand shown. The essentials:
as §1

The next experiment has as its target T9, ELK4 (Homo sapiens, UniProt P28324-2 1-405).
T9 sequence: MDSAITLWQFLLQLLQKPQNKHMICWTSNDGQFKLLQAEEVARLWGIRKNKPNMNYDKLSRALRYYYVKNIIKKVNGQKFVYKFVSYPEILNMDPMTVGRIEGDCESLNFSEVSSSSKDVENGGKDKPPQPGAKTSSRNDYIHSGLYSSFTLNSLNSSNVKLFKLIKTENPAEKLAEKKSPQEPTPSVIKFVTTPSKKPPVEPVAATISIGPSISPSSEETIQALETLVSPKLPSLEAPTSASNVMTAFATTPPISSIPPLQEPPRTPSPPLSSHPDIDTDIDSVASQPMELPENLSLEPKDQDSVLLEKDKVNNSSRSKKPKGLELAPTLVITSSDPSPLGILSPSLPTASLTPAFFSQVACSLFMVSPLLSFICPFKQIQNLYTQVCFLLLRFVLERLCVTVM
The settings on record: protein: recombinant; tags: N-terminal GST; dsDNA, one strand shown. Put shortly: as §1

The next experiment concerns the target T10, ETV2 (Homo sapiens, UniProt O00321 1-342).
T10 sequence: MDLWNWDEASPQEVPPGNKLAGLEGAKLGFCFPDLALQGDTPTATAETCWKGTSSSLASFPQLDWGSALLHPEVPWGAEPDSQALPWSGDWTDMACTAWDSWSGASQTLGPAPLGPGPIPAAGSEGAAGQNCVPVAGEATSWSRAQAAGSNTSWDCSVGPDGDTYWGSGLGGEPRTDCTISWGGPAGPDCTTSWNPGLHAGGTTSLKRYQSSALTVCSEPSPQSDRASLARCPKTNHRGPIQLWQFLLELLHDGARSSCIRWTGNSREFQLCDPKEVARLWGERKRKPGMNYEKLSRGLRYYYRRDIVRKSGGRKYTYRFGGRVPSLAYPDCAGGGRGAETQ
Conditions: protein: recombinant; tags: N-terminal GST; dsDNA, one strand shown. Put shortly:
as §1

Another experiment deals with T11, ELF3 (Homo sapiens, UniProt P78545 1-371).
T11 sequence: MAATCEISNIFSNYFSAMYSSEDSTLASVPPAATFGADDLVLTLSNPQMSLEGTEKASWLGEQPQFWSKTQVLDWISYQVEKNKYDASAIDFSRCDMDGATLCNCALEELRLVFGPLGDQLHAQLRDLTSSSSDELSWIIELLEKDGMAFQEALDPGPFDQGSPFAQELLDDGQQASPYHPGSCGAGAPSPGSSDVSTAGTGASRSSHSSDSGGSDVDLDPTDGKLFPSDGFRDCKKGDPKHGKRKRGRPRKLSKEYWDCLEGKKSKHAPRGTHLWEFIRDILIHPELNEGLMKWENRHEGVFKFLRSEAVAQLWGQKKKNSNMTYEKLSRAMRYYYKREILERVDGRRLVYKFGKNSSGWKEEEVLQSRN
Conditions: protein: recombinant; tags: N-terminal GST; dsDNA, one strand shown. Put shortly:
as §1

The target of a further experiment is CRX (Homo sapiens, UniProt O43186 1-299). The settings on record: protein: recombinant; tags: N-terminal GST; dsDNA, one strand shown. The essentials: as §1
Another experiment deals with ETV1 (Homo sapiens, UniProt P50549 1-477). Conditions: protein: recombinant; tags: N-terminal GST; dsDNA, one strand shown. Put shortly: as §1
Chain of ETV1 (P50549 whole entry): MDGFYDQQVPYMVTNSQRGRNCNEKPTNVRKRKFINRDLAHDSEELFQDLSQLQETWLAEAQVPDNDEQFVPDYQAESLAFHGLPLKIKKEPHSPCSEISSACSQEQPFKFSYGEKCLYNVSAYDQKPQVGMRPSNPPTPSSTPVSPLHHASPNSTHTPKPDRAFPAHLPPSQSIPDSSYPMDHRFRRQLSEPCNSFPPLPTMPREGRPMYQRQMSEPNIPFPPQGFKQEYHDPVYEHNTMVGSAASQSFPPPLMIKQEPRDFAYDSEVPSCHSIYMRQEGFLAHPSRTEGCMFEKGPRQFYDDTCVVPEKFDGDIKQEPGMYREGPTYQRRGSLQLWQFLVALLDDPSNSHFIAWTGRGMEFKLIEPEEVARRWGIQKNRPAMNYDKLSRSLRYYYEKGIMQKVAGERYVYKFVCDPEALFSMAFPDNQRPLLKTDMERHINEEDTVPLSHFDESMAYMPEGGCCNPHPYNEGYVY

Chain of CRX (O43186 whole entry): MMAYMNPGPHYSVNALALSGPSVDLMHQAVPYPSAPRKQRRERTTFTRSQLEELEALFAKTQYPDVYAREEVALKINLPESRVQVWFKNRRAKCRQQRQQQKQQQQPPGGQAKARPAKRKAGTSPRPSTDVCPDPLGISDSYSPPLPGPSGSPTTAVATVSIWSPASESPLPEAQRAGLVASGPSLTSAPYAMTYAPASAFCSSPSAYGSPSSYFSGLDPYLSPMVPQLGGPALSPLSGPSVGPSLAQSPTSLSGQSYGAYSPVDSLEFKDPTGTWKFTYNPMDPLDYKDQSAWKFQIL
Chain of HSF1 (Q00613 whole entry): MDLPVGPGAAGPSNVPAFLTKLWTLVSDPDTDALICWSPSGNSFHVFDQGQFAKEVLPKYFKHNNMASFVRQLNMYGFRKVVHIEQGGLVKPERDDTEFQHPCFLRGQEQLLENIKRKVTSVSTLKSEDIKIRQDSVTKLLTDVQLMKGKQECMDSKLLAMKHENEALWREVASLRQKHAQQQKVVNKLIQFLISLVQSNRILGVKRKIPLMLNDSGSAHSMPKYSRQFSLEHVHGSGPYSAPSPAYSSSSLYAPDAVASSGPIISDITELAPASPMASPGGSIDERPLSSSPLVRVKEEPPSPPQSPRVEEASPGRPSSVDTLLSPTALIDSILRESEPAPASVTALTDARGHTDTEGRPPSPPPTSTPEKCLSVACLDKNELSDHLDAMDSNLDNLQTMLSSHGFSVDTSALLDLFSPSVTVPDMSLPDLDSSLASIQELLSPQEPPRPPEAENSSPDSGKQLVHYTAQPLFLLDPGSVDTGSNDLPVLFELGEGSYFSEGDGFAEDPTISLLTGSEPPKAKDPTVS
Chain of ELF4 (Q99607 whole entry): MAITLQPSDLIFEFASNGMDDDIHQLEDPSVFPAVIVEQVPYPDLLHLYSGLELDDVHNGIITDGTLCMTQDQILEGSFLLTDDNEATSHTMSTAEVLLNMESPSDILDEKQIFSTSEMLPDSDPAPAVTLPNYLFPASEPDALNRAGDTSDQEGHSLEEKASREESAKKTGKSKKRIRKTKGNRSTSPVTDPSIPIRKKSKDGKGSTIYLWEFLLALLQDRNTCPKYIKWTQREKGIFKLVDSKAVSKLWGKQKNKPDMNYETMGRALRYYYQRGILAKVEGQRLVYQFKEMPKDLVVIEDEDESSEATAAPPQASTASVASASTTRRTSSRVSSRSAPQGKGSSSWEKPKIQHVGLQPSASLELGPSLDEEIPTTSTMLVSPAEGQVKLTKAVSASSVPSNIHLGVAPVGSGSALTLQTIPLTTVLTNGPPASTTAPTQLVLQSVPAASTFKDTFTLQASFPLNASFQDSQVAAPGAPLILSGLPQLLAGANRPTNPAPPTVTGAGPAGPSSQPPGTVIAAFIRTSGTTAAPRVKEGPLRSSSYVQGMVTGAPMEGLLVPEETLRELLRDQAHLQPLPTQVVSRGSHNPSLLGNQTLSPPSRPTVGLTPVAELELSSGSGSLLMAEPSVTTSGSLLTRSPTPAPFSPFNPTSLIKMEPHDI
Chain of ETV5 (P41161 whole entry): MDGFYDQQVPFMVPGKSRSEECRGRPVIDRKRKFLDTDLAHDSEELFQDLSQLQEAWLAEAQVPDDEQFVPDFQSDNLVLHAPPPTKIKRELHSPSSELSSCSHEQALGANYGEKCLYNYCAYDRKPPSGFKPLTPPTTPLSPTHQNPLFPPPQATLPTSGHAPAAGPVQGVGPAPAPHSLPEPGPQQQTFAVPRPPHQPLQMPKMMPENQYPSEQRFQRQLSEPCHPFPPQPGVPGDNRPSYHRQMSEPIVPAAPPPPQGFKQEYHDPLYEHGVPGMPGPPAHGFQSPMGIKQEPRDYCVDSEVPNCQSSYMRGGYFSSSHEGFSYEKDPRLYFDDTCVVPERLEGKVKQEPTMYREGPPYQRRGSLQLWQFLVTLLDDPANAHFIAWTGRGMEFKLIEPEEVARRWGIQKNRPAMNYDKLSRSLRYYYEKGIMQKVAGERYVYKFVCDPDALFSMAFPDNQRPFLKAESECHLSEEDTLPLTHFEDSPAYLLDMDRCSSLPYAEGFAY
Chain of ELF1 (P32519 whole entry): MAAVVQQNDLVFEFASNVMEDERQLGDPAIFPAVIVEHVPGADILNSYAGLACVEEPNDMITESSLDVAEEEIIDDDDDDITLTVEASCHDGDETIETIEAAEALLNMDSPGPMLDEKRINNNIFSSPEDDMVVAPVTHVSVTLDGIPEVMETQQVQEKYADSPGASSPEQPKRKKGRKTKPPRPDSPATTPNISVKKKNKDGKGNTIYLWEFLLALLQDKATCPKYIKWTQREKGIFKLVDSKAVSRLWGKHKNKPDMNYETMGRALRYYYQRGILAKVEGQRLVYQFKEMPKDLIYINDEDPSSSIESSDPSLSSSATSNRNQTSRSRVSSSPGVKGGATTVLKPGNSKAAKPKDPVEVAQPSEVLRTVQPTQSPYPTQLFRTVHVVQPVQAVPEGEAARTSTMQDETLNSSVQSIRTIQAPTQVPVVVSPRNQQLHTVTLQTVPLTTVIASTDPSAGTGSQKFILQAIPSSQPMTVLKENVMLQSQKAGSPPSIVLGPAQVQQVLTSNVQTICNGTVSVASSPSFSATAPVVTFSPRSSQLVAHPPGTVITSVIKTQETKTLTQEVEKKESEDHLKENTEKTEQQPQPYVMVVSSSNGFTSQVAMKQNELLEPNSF
Chain of SPIB (Q01892 whole entry): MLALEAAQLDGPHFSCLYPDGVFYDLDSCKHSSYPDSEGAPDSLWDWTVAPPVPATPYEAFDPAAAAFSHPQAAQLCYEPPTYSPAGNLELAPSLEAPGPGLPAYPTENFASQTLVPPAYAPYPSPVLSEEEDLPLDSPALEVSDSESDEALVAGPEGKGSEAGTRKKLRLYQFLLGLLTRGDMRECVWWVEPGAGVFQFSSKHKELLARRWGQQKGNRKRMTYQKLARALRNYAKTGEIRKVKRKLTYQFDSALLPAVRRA

Regarding ACAACT, the binding signal is 1.36 fold enrichment (6-mer frequency, TF over GST control) with FLI1; 1.4 fold enrichment (6-mer frequency, TF over GST control) with ELK1; 1.4 fold enrichment (6-mer frequency, TF over GST control) with GABPA; 1.41 fold enrichment (6-mer frequency, TF over GST control) with ERG; 1.46 fold enrichment (6-mer frequency, TF over GST control) with ELF1; 1.2 fold enrichment (6-mer frequency, TF over GST control) in the experiment with EHF. For the same sequence, the binding signal in the experiment with SPI1 is 1.41 fold enrichment (6-mer frequency, TF over GST control); with SPIB, 1.35 fold enrichment (6-mer frequency, TF over GST control); in the experiment with ELK3, 1.5 fold enrichment (6-mer frequency, TF over GST control); in the experiment with FEV it was 1.35 fold enrichment (6-mer frequency, TF over GST control); with ETV5, 1.32 fold enrichment (6-mer frequency, TF over GST control); with HSF1 it was 1.11 fold enrichment (6-mer frequency, TF over GST control). In addition, the binding signal was 1.39 fold enrichment (6-mer frequency, TF over GST control) with SPIC; 1.36 fold enrichment (6-mer frequency, TF over GST control) with ELF4; 1.34 fold enrichment (6-mer frequency, TF over GST control) with ELK4; 1.29 fold enrichment (6-mer frequency, TF over GST control) with ETV2; 1.42 fold enrichment (6-mer frequency, TF over GST control) with ELF3; 1.02 fold enrichment (6-mer frequency, TF over GST control) in the experiment with CRX. Further, the binding signal with ETV1 is 1.27 fold enrichment (6-mer frequency, TF over GST control).

Values taken from article PMC7862700, “An all-to-all approach to the identification of sequence-specific readers for epigenetic DNA modifications on cytosine”.
